Source: ChEMBL document CHEMBL1156829
Over roughly 5,400 compounds, “IFI” has its median near 2; the highest 2% begin near 22. The sample as a whole holds a higher share of the highest values than the screen did.

Test: NOVARTIS: Inhibition Frequency Index (IFI) - the number of HTS assays where a compound showed > 50% inhibition/induction, expressed as a percentage of the number of assays in which the compound was tested.
Assay type: functional

Row | SMILES | IFI
1 | CC[C@@H]1CN2CC[C@H]1C[C@H]2[C@H](O)c1ccnc2ccc(OC)cc12 | 1.32%
2 | OCCC1CN(Cc2cccc(Cl)c2)CCN1Cc1ccccc1 (stereo not given) | 7.69%
3 | CC=C[C@H]1O[C@@](O)([C@@H](C)C(O)C(C)[C@H]2OC(=O)C(OC)=CC(C)=C[C@@H](C)[C@H](O)C(CC)[C@@H](O)[C@H](C)CC(C)=CC=C[C@@H]2OC)C[C@@H](O[C@H]2C[C@@H](O)[C@H](OC(N)=O)[C@@H](C)O2)[C@@H]1C (stereo not given in full) | 17.5%
4 | C=C[C@H]1CN2CC[C@H]1C[C@H]2[C@H](OC(C)=O)c1ccnc2ccccc12 | 1.89%
5 | CCC(C)N1CCN(Cc2cccc(OC)c2OC)CC1 (stereo not given) | 3.17%
6 | Clc1cccc(CNC2CCN(CCc3ccccc3)CC2)c1 | 0.781%
7 | CN1C[C@@H](CSc2ccccn2)C=C2c3cccc4[nH]cc(c34)C[C@H]21 | 4.88%
8 | O=C(NNC(=O)c1csnn1)c1ccc(Cl)cc1 | 1%
9 | C=CC12CCN(CC1)C(C(O)c1ccnc3ccc(OC)cc13)C2 (stereo not given) | 0%
10 | Cc1c2ccccc2c(C)c2ccccc12 | 3.76%
11 | C=C[C@H]1CN2CC[C@H]1C[C@@H]2[C@@H](OC(=O)C(C)C)c1ccnc2ccccc12 | 1.67%
12 | C=CC1CN2CCC1C(C(O)c1ccnc3ccc(OC)cc13)C2 (stereo not given) | 2.29%
13 | C[C@H]1C[C@H](C)C(=O)[C@@H]([C@@H](O)CC2CC(=O)NC(=O)C2)C1 | 23.9%
14 | COc1ccc(NC2=C(N3CCCCC3)C(=O)c3ccccc3C2=O)cc1 | 18.7%
15 | CC(C)[C@@]1(NC(=O)[C@@H]2C[C@@H]3c4cccc5[nH]cc(c45)C[C@H]3N(C)C2)O[C@@]2(O)[C@@H]3CCCN3C(=O)[C@H](CC3CCCCC3)N2C1=O | 9.52%
16 | CCc1cc2c(cc1-c1csc(NC(=N)N)n1)C(C)(C)CCC2(C)C | 5.16%
17 | CC(C)N1CC=C(c2c[nH]c3ccccc23)CC1 | 0%
18 | Cc1nc2ccccc2c(=O)n1-c1ccc([N+](=O)[O-])cc1 | 0%
19 | CCN1C(=O)N(CC(N)=O)C(=O)C12CCN(Cc1ccc(N(C)c3ccccc3)cc1)CC2 | 3.85%
20 | CC[C@H]1CN2CCc3cc(OC)c(OC)cc3[C@@H]2C[C@@H]1C[C@@H]1NCCc2cc(OC)c(OC)cc21 | 37%
21 | Cc1nc2c(=O)n(C)c(=O)nc-2n(C)n1 | 25%
22 | COc1ccc(C[C@H]2NC[C@H](O)[C@H]2OC(C)=O)cc1 | 33.6%

Row | SMILES | IFI
23 | CCC(C)(O)C(=O)O[C@H]1C(=O)OC2CC3C(C)=C[C@H](O)[C@@H](O)[C@]3(C)C3C24CO[C@]3(O)[C@H](O)[C@H](C)C14 (stereo not given in full) | 7.69%
24 | CC(Cc1ccccc1)NCc1ccccc1O (stereo not given) | 3.12%
25 | COc1ccc(C(Cc2ccccc2)NC2CN3CCC2CC3)cc1 (stereo not given) | 0%
26 | COc1ccc(Cn2cccc(C(=O)Nc3ccc(OC)cc3)c2=O)cc1 | 5.26%
27 | O=C(Nc1ccc(Oc2ccc(OC(F)(F)F)cc2)cc1)C1CC1 | 1.57%
28 | c1ccc(CCNC2CCN(Cc3ccccc3)CC2)cc1 | 0%
29 | CC=C[C@H]1O[C@@](O)([C@H](C)C(O)C(C)[C@@H]2OC(=O)C(OC)=CC(C)=C[C@H](C)[C@H](O)[C@H](CC)[C@H](O)C(C)CC(C)=CC=C[C@H]2OC)C[C@@H](O[C@@H]2C[C@H](O)[C@@H](OC(N)=O)[C@H](C)O2)[C@@H]1C (stereo not given in full) | 15%
30 | O=C(CCl)Nc1ccc(Cl)cc1 | 3.54%
31 | CC(=O)N(C1=C(N(C)C)C(=O)c2ccccc2C1=O)c1cccc(F)c1 | 15.4%
32 | Oc1ccccc1C=Nc1ccccc1[Te]c1ccccc1N=Cc1ccccc1O | 8.21%
33 | COc1cc(CN2CC3CC(C2)c2cccc(=O)n2C3)ccc1O (stereo not given) | 0%
34 | CCN(CC)S(=O)(=O)c1ccc(C(=O)c2c(C)c(C(=O)C(F)(F)F)c3ccccn23)cc1 | 3.12%
35 | CC1OC(=O)C(C(C)C)NC(=O)C(C(C)C)OC(=O)C(C(C)C)NC(=O)C(C)OC(=O)C(C(C)C)NC(=O)C(C(C)C)OC(=O)C(C(C)C)NC(=O)C(C)OC(=O)C(C(C)C)NC(=O)C(C(C)C)OC(=O)C(C(C)C)NC1=O (stereo not given) | 27.7%
36 | C[C@@H]1C[C@@H](C)C(=O)[C@@H](C(O)CC2CC(=O)NC(=O)C2)C1 (stereo not given in full) | 23.4%
37 | CC1CC(C)CC(C)C(O)C(C#N)=CC=CCC(C2CCCC2C(=O)O)OC(=O)CC(O)C(C)C1 (stereo not given) | 25.8%
38 | C=C[C@H]1CN2CC[C@H]1C[C@H]2[C@H](OC(=O)c1cccc([N+](=O)[O-])c1)c1ccnc2ccccc12 | 0.926%
39 | Nc1ccc(C(=O)NN=Cc2cccc([N+](=O)[O-])c2)cc1 | 0%
40 | CCN1CCC(N2CCC(n3c(Cc4ccccc4OC)nc4cc(F)ccc43)CC2)CC1 | 1.7%
41 | CCCCCCCCCCCCn1ccc(=N)cc1 | 15.4%
42 | OC1(c2ccc(Br)cc2)CCN(C2CCN(CCc3ccccc3)CC2)CC1 | 4.1%
43 | C=CC1CN2CCC1CC2[C@H](c1ccnc2ccccc12)S(=O)(=O)O (stereo not given in full) | 0%
44 | Cn1ncnc2c(=O)n(C)c(=O)nc1-2 | 26.7%

Row | SMILES | IFI
45 | CNCC(O)c1ccc(Cl)c(Cl)c1 (stereo not given) | 0%
46 | CC[C@H]1CN2CCc3cc(OC)c(OC)cc3[C@@H]2C[C@@H]1C[C@H]1NCCc2cc(OC)c(OC)cc21 | 23.8%
47 | CC(=O)N(C1=C(N(C)C)C(=O)c2ccccc2C1=O)c1cccc(Cl)c1 | 7.14%
48 | CC1=CC[C@@H](/C(C)=C/c2csc(C)n2)OC(=O)C[C@H](O)C(C)(C)C(=O)[C@H](C)[C@@H](O)[C@@H](C)CCC1 | 5.66%
49 | CC[C@H]1CN2CC[C@@H]1C[C@@H]2[C@@H](O)c1ccnc2ccc(OC)cc12 | 2.16%
50 | COc1ccc(C=NNc2ccnc3cc(Cl)ccc23)cc1 | 4.8%
51 | CC(=O)OC1(C)CC(C)C(=O)C(C(O)CC2CC(=O)NC(=O)C2)C1 (stereo not given) | 22.6%
52 | O=C1c2ccccc2-c2nc3nnnn3nc21 | 42.9%
53 | COc1cc2c(O[C@@H]3O[C@H](CO)[C@@H](O)[C@H](O)[C@H]3O)c3c(c(-c4ccc5c(c4)OCO5)c2cc1OC)C(=O)OC3 | 12.4%
54 | C[C@@H]1C[C@@H]([C@H](O)CC2CC(=O)NC(=O)C2)C(=O)[C@@H](C)C1 | 19.7%
55 | CCCC[C@@H](C)C(O)[C@H]1C(=O)N[C@@H](CC)C(=O)N(C)CC(=O)N(C)[C@@H](CC(C)C)C(=O)N[C@@H](C(C)C)C(=O)N(C)[C@@H](CC(C)C)C(=O)N[C@@H](C)C(=O)N[C@@H](C)C(=O)N(C)[C@@H](CC(C)C)C(=O)N(C)[C@@H](CC(C)C)C(=O)N(C)[C@@H](C(C)C)C(=O)N1C (stereo not given in full) | 3.45%
56 | CNC1CC2OC(C)(C1OC)n1c3ccccc3c3c4c(c5c6ccccc6n2c5c31)C(=O)NC4O (stereo not given) | 28.6%
57 | CC(=O)N(C1=C(N(C)C)C(=O)c2ccccc2C1=O)c1ccc(F)c(F)c1 | 23.1%
58 | Cc1cc(N(C)C)cc(C)[n+]1OC(=O)N(c1ccccc1)c1ccccc1 | 16.7%
59 | COc1cc2c(cc1O)CC[n+]1cc3c(OC)c(OC)ccc3cc1-2 | 0%
60 | CCOC(=O)CN(N=O)C1=C(N2CC2)C(=O)c2ccccc2C1=O | 30.8%
61 | CCC1CN2CCc3cc(OC)c(OC)cc3C2CC1CC1NCCc2cc(OC)c(OC)cc21 (stereo not given) | 33.3%
62 | COC1=CC(C)=C[C@@H](C)[C@@H](O)[C@H](C)CC(C)=CC=C[C@H](OC)[C@@H](C(C)C(O)[C@H](C)[C@@]2(O)C[C@@H](O)[C@H](C)[C@@H](C(C)C)O2)OC1=O (stereo not given in full) | 19.6%
63 | NC(=O)Oc1ccc(Cc2ccccc2)cc1 | 0%
64 | CC[C@H]1CN2CCc3cc(OC)c(OC)cc3[C@@H]2C[C@@H]1C[C@H]1NCCc2cc(O)c(OC)cc21 | 32.3%
65 | CC1(C)CN=C(NCc2ccccc2Cl)S1 | 0%
66 | O=C(NNC(=O)c1csnn1)c1ccc(C(F)(F)F)cc1 | 3%

Row | SMILES | IFI
67 | O[C@@]1(c2cc3ccccc3s2)CN2CCC1CC2 | 1.63%
68 | CO/C(=C\C(N)=O)C(C)C(/C=C/c1csc(-c2csc(C(C)/C=C/C=C/C(C)C)n2)n1)OC (stereo not given) | 11.5%
69 | Cc1nc(Oc2ccc3ccc(=O)oc3c2)c2c3c(sc2n1)CCCCC3 | 0%
70 | COc1ccccc1N1CCN(Cc2cc(C)c(C)cc2O)CC1 | 2.94%
71 | Cc1ccc(CN2C3CCCC2CC(NC(=O)Nc2cccc(F)c2)C3)cc1 (stereo not given) | 1.32%
72 | CC(=O)N(C1=C(N(C)C)C(=O)c2ccccc2C1=O)c1ccc(Cl)cc1 | 0%
73 | Cc1n(-c2ccccc2)c2c([n+]1C)C(=O)c1ccccc1C2=O | 33.3%
74 | C=CC1(O)CN2CCC1CC2[C@@H](O)c1ccnc2ccc(OC)cc12 (stereo not given in full) | 3.57%
75 | C=CC1CN2CCC1CC2C(OC(=O)C1CC1)c1ccnc2ccccc12 (stereo not given) | 0%
76 | CN1CCN(c2nc(Cl)nc3[nH]cnc23)CC1 | 0.699%
77 | COc1ccccc1-n1c(/C=C/c2cc(Br)ccc2O)nc2ccccc2c1=O | 8.06%
78 | C=CC1CN2CCC1CC2C(OC(=O)c1ccco1)c1ccnc2ccccc12 (stereo not given) | 0%
79 | c1ccc(-c2nn(-c3ccccc3)[n+](-c3ccccc3)n2)cc1 | 11.2%
80 | COc1cc2c3c(c4cc(OC)c(OC)cc4c2cc1OC)CN1CCC[C@@H]1C3 | 5.26%
81 | CC(=O)O[C@]1(C(C)=O)CCC2C3C=CC4=CC(=O)CC[C@]4(C)C3CC[C@@]21C (stereo not given in full) | 2.33%
82 | C/C(=C\c1csc(C)n1)[C@@H]1C[C@@H]2O[C@@H]2CCC[C@H](C)C(O)[C@@H](C)C(=O)C(C)(C)[C@@H](O)CC(=O)O1 (stereo not given in full) | 6.9%
83 | CO[C@H]1[C@H](C)[C@@H]([C@H]2CC[C@H]([C@@H]3CC[C@H]([C@@]4(C)O[C@]5(O[C@H](C[C@@H]6O[C@](O)([C@@H](C)C(=O)O)[C@@H](C)[C@H](O[C@H]7CC[C@H](OC)[C@@H](C)O7)[C@@]6(C)OC)C[C@@H](OC)[C@H]5C)[C@H](C)[C@H]4OC)O3)O2)O[C@](C)(O)[C@@H]1C | 15.5%
84 | CCn1nc(/C=C/c2ccccc2)nc2c(=O)n(C)c(=O)nc1-2 | 16.7%
85 | COC(=O)[C@]1(C)CC[C@]2(C)CC[C@]3(C)C4=CC=C5C(=CC(=O)C(O)=C5C)[C@]4(C)CC[C@@]3(C)[C@@H]2C1 | 21.4%
